# Key:
# Test in all cases: thermal shift delta Tm vs DMSO control; higher = stronger stabilization (binding)
# Conditions in all cases: 12.5 µM; protein concentration 2 µM
# LOC_OS02G45750-cb003 = system: LOC_OS02G45750-cb003
# Method in brief: (§1)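 Purified, E. coli-expressed rice kinase domain constructs were tested by differential scanning fluorimetry in 96-well plates: 19.5 μl of 2 μM kinase in 100 mM potassium phosphate pH 7.5, 150 mM NaCl, 10% glycerol, 5 × SYPRO Orange, plus compound in DMSO. Fluorescence was read from 25°C to 95°C at 0.05°C/s. Melting temperatures came from Boltzmann fits, and the shift is the triplicate mean relative to protein with DMSO alone.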
# LOC_OS02G54510-cb004 = system: LOC_OS02G54510-cb004
# Method in brief: as §1
# LOC_OS03G04050-cb001 = system: LOC_OS03G04050-cb001
# Method in brief: as §1
# LOC_OS03G12390-cb001 = system: LOC_OS03G12390-cb001
# Method in brief: as §1
# LOC_OS03G27990-cb004 = system: LOC_OS03G27990-cb004
# Method in brief: as §1
# LOC_OS03G50450-cb001 = system: LOC_OS03G50450-cb001
# Method in brief: as §1
# LOC_OS03G50810-cb003 = system: LOC_OS03G50810-cb003
# Method in brief: as §1
# LOC_OS04G35114-cb001 = system: LOC_OS04G35114-cb001
# Method in brief: as §1
# LOC_OS04G38480-cb003 = system: T1, LOC_OS04G38480-cb003
# T1 sequence (whole entry): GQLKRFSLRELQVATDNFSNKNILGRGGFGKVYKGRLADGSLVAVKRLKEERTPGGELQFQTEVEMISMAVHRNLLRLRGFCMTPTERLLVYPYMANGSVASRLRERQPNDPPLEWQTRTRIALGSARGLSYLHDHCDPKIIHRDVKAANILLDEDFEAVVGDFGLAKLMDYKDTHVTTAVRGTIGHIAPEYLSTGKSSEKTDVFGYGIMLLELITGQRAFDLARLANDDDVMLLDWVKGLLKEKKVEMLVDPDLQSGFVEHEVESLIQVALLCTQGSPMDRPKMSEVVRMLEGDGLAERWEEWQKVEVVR
# Method in brief: as §1
# LOC_OS04G41100-cb001 = system: T2, LOC_OS04G41100-cb001
# T2 sequence (whole entry): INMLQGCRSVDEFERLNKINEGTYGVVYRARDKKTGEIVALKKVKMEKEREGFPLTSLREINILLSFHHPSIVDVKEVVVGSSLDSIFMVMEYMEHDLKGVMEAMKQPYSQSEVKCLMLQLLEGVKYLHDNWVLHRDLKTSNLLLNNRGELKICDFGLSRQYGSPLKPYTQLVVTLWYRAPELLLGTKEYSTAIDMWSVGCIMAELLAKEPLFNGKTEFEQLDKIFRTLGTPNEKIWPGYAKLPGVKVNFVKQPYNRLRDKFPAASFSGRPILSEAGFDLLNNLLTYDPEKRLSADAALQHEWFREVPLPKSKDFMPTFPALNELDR
# Method in brief: as §1
# LOC_OS04G57630-cb004 = system: LOC_OS04G57630-cb004
# Method in brief: as §1
# LOC_OS05G07850-cb002 = system: LOC_OS05G07850-cb002
# Method in brief: as §1
# LOC_OS05G16824-cb004 = system: LOC_OS05G16824-cb004
# Method in brief: as §1
# LOC_OS05G28520-cb001 = system: LOC_OS05G28520-cb001
# Method in brief: as §1
# LOC_OS05G30820-cb001 = system: LOC_OS05G30820-cb001
# Method in brief: as §1
# LOC_OS05G43570-cb004 = system: LOC_OS05G43570-cb004
# Method in brief: as §1
# LOC_OS06G16330-cb003 = system: LOC_OS06G16330-cb003
# Method in brief: as §1
# LOC_OS06G22820-cb001 = system: T3, LOC_OS06G22820-cb001
# T3 sequence (whole entry): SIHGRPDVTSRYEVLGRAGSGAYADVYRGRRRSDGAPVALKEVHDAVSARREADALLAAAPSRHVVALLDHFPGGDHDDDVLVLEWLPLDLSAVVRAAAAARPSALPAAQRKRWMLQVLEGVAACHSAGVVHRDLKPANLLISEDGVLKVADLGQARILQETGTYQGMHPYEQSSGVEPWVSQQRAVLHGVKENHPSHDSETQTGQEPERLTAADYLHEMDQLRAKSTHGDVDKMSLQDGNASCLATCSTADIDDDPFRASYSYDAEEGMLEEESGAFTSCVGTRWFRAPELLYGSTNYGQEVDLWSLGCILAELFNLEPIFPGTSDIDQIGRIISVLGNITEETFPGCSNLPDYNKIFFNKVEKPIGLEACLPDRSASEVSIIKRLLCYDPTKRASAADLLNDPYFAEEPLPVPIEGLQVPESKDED
# Method in brief: as §1
# LOC_OS07G06570-cb004 = system: LOC_OS07G06570-cb004
# Method in brief: as §1
# LOC_OS07G07230-cb001 = system: LOC_OS07G07230-cb001
# Method in brief: as §1
# Chain of LOC_OS06G16330-cb003 (as listed by the source): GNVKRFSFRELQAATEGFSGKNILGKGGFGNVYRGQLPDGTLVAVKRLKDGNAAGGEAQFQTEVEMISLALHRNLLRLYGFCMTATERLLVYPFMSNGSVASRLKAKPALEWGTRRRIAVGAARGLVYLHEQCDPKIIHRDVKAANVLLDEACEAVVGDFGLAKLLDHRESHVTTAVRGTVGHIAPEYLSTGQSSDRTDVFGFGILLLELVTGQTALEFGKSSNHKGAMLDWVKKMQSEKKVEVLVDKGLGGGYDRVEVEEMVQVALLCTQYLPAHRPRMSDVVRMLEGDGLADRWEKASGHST
Structure (SMILES),thermal shift delta Tm (LOC_OS02G45750-cb003),thermal shift delta Tm (LOC_OS02G54510-cb004),thermal shift delta Tm (LOC_OS03G04050-cb001),thermal shift delta Tm (LOC_OS03G12390-cb001),thermal shift delta Tm (LOC_OS03G27990-cb004),thermal shift delta Tm (LOC_OS03G50450-cb001),thermal shift delta Tm (LOC_OS03G50810-cb003),thermal shift delta Tm (LOC_OS04G35114-cb001),thermal shift delta Tm (LOC_OS04G38480-cb003),thermal shift delta Tm (LOC_OS04G41100-cb001),thermal shift delta Tm (LOC_OS04G57630-cb004),thermal shift delta Tm (LOC_OS05G07850-cb002),thermal shift delta Tm (LOC_OS05G16824-cb004),thermal shift delta Tm (LOC_OS05G28520-cb001),thermal shift delta Tm (LOC_OS05G30820-cb001),thermal shift delta Tm (LOC_OS05G43570-cb004),thermal shift delta Tm (LOC_OS06G16330-cb003),thermal shift delta Tm (LOC_OS06G22820-cb001),thermal shift delta Tm (LOC_OS07G06570-cb004),thermal shift delta Tm (LOC_OS07G07230-cb001)
"Cc1cc(Nc2cc(N3CCN(C)CC3)nc(Sc3ccc(NC(=O)C4CC4)cc3)n2)n[nH]1 [Tozasertib (VX-680, MK-0457)]",6.99 °C,1.33 °C,0.64 °C,1.35 °C,0.54 °C,3.08 °C,4.7 °C,8.53 °C,2.62 °C,2.03 °C,5.53 °C,8.32 °C,15.4 °C,2.06 °C,0.66 °C,0.98 °C,5.98 °C,0.83 °C,0.91 °C,0.6 °C
Cn1c(=O)c(Oc2ccc(F)cc2F)cc2cnc(NC(CCO)CCO)nc21,0.76 °C,0.53 °C,0.43 °C,-0.19 °C,0.49 °C,0.26 °C,0.46 °C,0.71 °C,0.93 °C,0.09 °C,-0.25 °C,0.33 °C,-2.67 °C,0.51 °C,0.63 °C,0.19 °C,-0.27 °C,0.72 °C,1.46 °C,0.54 °C
FC(F)(F)c1ccc(/C=C/c2nc(COc3ccc(CCCCn4ccnn4)cc3)co2)cc1 [Mubritinib (TAK 165)],0.54 °C,0.1 °C,0.37 °C,0 °C,0.51 °C,0.76 °C,0.3 °C,0.27 °C,0.25 °C,0.36 °C,0.31 °C,0.65 °C,-1.49 °C,0.05 °C,0.57 °C,0.39 °C,-0.19 °C,0.32 °C,0.47 °C,-1.09 °C
O=C(Nc1ccc(OC(F)(F)F)cc1)c1sccc1NCc1ccnc2ccccc12,0.52 °C,4.36 °C,0.44 °C,0.88 °C,0.45 °C,0.51 °C,0.48 °C,0.29 °C,0.95 °C,0.59 °C,0.49 °C,2.25 °C,-0.83 °C,0.05 °C,0.65 °C,0.67 °C,0.61 °C,0.92 °C,0.2 °C,-0.46 °C
COC(=O)[C@]12CCC(C)(C)C[C@H]1[C@H]1C(=O)C=C3[C@@]4(C)C=C(C#N)C(=O)C(C)(C)[C@@H]4CC[C@@]3(C)[C@]1(C)CC2 [Bardoxolone Methyl],0.78 °C,-3.73 °C,-0.12 °C,-11.6 °C,-4.29 °C,-0.95 °C,-3.78 °C,-4.61 °C,-6.53 °C,-1.7 °C,-4.85 °C,-6.24 °C,-7.05 °C,-4.77 °C,0.07 °C,-2.54 °C,-3.91 °C,0.1 °C,0.47 °C,0.11 °C
CCN(C)S(=O)(=O)Nc1ccc(F)c(C(=O)c2c[nH]c3ncc(-c4cnc(C5CC5)nc4)cc23)c1F,3.15 °C,0.87 °C,0.3 °C,0.5 °C,0.47 °C,0.08 °C,0.44 °C,2.53 °C,0.81 °C,0.37 °C,1.47 °C,6.9 °C,1.58 °C,1.1 °C,0.45 °C,0.13 °C,1.23 °C,0.65 °C,0.34 °C,1.77 °C
COc1cc2c(c(OC)c1OC)-c1c(cc3c(c1OC)OCO3)CC(C)C(C)C2 (stereo not given) [Schisandrin B (Sch B)],-0.1 °C,-0.01 °C,0.81 °C,0.12 °C,0.05 °C,0.76 °C,0.12 °C,0.63 °C,0.75 °C,0.48 °C,0.17 °C,1.23 °C,-1 °C,0.63 °C,0.52 °C,0.14 °C,-0.39 °C,0.43 °C,1.21 °C,-0.17 °C
C=CC(=O)Nc1cccc(C)c1Nc1ncc2cc(-c3c(Cl)c(OC)cc(OC)c3Cl)ccc2n1,1.09 °C,0.44 °C,0.49 °C,-0.06 °C,0.28 °C,0.23 °C,0.27 °C,0.49 °C,2.08 °C,0.27 °C,0.51 °C,0.53 °C,-0.76 °C,0.18 °C,0.34 °C,0.48 °C,-5.85 °C,0.33 °C,0.84 °C,0.04 °C
CCn1c(=O)c(-c2cc[nH]n2)cc2c(C)nc(N)nc21,0.15 °C,0.22 °C,0.35 °C,0.21 °C,0.09 °C,0.05 °C,0.28 °C,0.94 °C,0.82 °C,0.15 °C,0.11 °C,3 °C,-1.71 °C,0.22 °C,0.35 °C,-0.07 °C,0.86 °C,0.06 °C,0.51 °C,0.61 °C
C=CC(=O)Nc1cccc(Nc2nc(Nc3ccc(Oc4ccnc(C(=O)NC)c4)cc3)ncc2F)c1,0.72 °C,1.23 °C,0.77 °C,2.55 °C,0.98 °C,1.34 °C,2.61 °C,2.69 °C,3.42 °C,0.73 °C,1.31 °C,11 °C,6.27 °C,0.89 °C,0.57 °C,0.22 °C,6.48 °C,0.38 °C,0.89 °C,1.49 °C
CC1(C)CNc2cc(NC(=O)c3cccnc3NCc3ccncc3)ccc21 [Motesanib Diphosphate (AMG-706)],-0.06 °C,1.49 °C,0.4 °C,-0.39 °C,0.2 °C,-0.1 °C,0.3 °C,0.51 °C,0.65 °C,0.6 °C,-0.11 °C,0.52 °C,-3.02 °C,0.68 °C,0.49 °C,0.21 °C,-0.19 °C,0.37 °C,0.75 °C,0.81 °C
CC[C@@](C)(Nc1ccnc(-c2c[nH]c3ncccc23)n1)C(=O)NCC(F)(F)F [Decernotinib (VX-509)],1.82 °C,0.32 °C,0.47 °C,0.52 °C,0.33 °C,0.54 °C,1.35 °C,1.32 °C,3.52 °C,0.25 °C,0.07 °C,9.28 °C,2.45 °C,0.87 °C,0.49 °C,0.57 °C,8.57 °C,0.47 °C,0.54 °C,0.24 °C
